# Reference: PubChem BioAssay (NCI)
# This is part of a sample that, as a whole, favours compounds with a hit. Of some 83,000 tested, about 20% had one in any assay.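 Each cell line was grown in a 96-well plate and treated with one concentration of compound for 48 hours. Values below 10 were considered active.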 Active and inactive are the calls of the source.
# Test system: T-47D breast
# Assay: NCI-60 one-dose screen, 48 h (100 = growth as untreated, 0 = no growth, -100 = all killed)
# Settings: 10 µM unless noted
row,SMILES,growth
1,CCCNc1nc(N(C)O)nc(N(C)O)n1,28.2% (inactive)
2,Brc1ccc(Cn2nnnc2-c2ccn(-c3ccccc3)n2)cc1,57.7% (inactive)
3,CC(C)(C)CC(C)(C)c1ccc(OCCOCC[N+](C)(C)CC(=O)[O-])cc1,103% (inactive)
4,CN(C)c1ccc(N)c2ccccc12,80.2% (inactive)
5,O=C1c2ccccc2C(=Cc2ccccc2)c2ccccc21,29.4% (inactive)
6,COC(=O)[C@]12CC[C@@H](C)[C@H](C)[C@@H]1C1=CC[C@@H]3[C@@]4(C)C=C(O)C(=O)C(C)=C4CC[C@@]3(C)[C@]1(C)CC2,5.51% (active)
7,Cn1cnc2c1c(=O)n(CCC(=O)Nc1ccc(F)cc1)c(=O)n2C,89.7% (inactive)
8,COC1=C(Br)C(=O)C(OC)=C(Br)C1=O,106% (inactive)
9,N#C/C(=C\c1ccc(-c2ccc(F)cc2)o1)c1nc(-c2ccco2)cs1,-26.3% (active)
10,Nc1nc(N)c2nc3c(nc2n1)CCCCCCCCCC3,82.1% (inactive)
11,COc1ccc(-n2c(/C=C/c3ccc(O)c(OC)c3)cc(/C=C/c3ccc(O)c(OC)c3)nc2=O)cc1,51.8% (inactive)
12,NC(=O)[C@@H]1CC2CCC1C2 (stereo partly drawn),113% (inactive)
13,COc1cccc(-c2nn(-c3ccccc3)cc2-c2ccnc(NCCNS(=O)(=O)c3ccc(Cl)cc3)c2)c1,3.58% (active)
14,C=C1C(=O)O[C@H]2[C@H]1CC/C(COC(=O)NCc1cc3ccccc3[nH]1)=C\CC[C@@]1(C)O[C@@H]21,-43.1% (active)
15,[B-][N+](CC)(CC)c1ccccc1,102% (inactive)
16,Cc1nn2c(-c3nc4cc(Cl)c(Cl)cc4[nH]3)c(-c3ccc(F)cc3)nc2s1,-0.149% (active)
17,O=C1C=C(C(O)c2ccc(O)cc2)C(=O)c2ccccc21 (stereo not drawn),80.2% (inactive)
18,CCCC(=O)N1CCCCC1CC (stereo not drawn),110% (inactive)
19,Cc1nn(-c2ccc(Cl)cc2)c(=O)n1CCn1cnc2ccccc21,90.8% (inactive)

row,SMILES,growth
1,COC(=O)[C@]12CC[C@@H](C)[C@H](C)[C@@H]1C1=CC[C@@H]3[C@@]4(C)C[C@@H](OC(C)=O)[C@H](O)[C@@](C)(CO)[C@@H]4[C@H](O)C[C@@]3(C)[C@]1(C)CC2,-66.9% (active)
2,O=C(/C=C\c1ccc2c(c1)OCO2)/C=C/c1ccc2c(c1)OCO2,75.6% (inactive)
3,Cn1cc(-c2nc(-c3c[nH]c4ncccc34)cs2)c2ccccc21,29.1% (inactive)
4,O=C1C=Cc2ncccc2C1=O,66.6% (inactive)
5,COCCNC1=C(Cl)C(=O)c2ccccc2C1=O,98.8% (inactive)
6,COc1ccc(O)c(-c2cc(-c3ccc(Cl)cc3)c(C#N)c(=O)[nH]2)c1,57.3% (inactive)
7,C/C(=N\Nc1cc(C)c2cc(C)ccc2n1)c1ccccn1,-50.4% (active)
8,COC(=O)C(N)CSC(c1ccccc1)(c1ccccc1)c1ccccc1 (stereo not drawn),23.9% (inactive)
9,CCCCCCCC(=O)SCC/C=C/[C@@H]1CC(=O)NCc2cccc(n2)CN(Cc2ccc3ccccc3c2)CC(=O)N[C@@H](C(C)C)C(=O)O1,44.5% (inactive)
10,C=C(C)[C@@H]1CC[C@]2(CN)CC[C@]3(C)[C@H](CC[C@@H]4[C@@]5(C)CCC(=O)NC(C)(C)[C@@H]5CC[C@]43C)[C@@H]12,53.9% (inactive)
11,CC(=O)O[C@@H]1CCN2C(=O)N(C)c3ccccc3[C@@H]2C1,92.8% (inactive)
12,Cc1cc(N(CCCNc2ccnc3cc(Cl)ccc23)Cc2ccco2)nc(Cl)n1,21.8% (inactive)
13,O=S(=O)(NCCNc1cc(-c2cn(-c3ccccc3)nc2-c2cccc(O)c2)ccn1)c1ccc(Cl)cc1,14.4% (inactive)
14,Cn1c(=O)c2c(nc(N3CCCC3)n2C)n(C)c1=O,90.5% (inactive)
15,Cn1cc(-c2csc(-c3cn(CCN)c4ccc(F)cc34)n2)c2cccnc21,19% (inactive)
16,CC1=NN(c2ccc(S(=O)(=O)O)cc2Cl)C(=O)C1,97.8% (inactive)
17,CC(CNc1nc(Nc2ccc(Cl)c(Cl)c2)nc(C(Cl)(Cl)Cl)n1)N(C)C (stereo not drawn),20.4% (inactive)
18,O=C1NC(=Nc2ccc(S(=O)(=O)Nc3nccs3)cc2)S/C1=C\c1coc2ccccc2c1=O,97.1% (inactive)
19,O=C(c1ccccc1)C(CN1CCOCC1)c1ccccc1 (stereo not drawn),64.3% (inactive)
